Hit rate of the full screen: of about 400,000 compounds, about 2,100 (0.53%) were called active. Not shown: some 14% with an inconclusive outcome. The rule behind the calls is not given here. This excerpt belongs to a sample that is enriched for actives.
Biological target: Ataxin-2 (Homo sapiens) (UniProt Q99700)
Assay: qHTS for Inhibitors of ATXN expression.
Format: functional

Sequence of Ataxin-2 (Homo sapiens) (Q99700 whole entry): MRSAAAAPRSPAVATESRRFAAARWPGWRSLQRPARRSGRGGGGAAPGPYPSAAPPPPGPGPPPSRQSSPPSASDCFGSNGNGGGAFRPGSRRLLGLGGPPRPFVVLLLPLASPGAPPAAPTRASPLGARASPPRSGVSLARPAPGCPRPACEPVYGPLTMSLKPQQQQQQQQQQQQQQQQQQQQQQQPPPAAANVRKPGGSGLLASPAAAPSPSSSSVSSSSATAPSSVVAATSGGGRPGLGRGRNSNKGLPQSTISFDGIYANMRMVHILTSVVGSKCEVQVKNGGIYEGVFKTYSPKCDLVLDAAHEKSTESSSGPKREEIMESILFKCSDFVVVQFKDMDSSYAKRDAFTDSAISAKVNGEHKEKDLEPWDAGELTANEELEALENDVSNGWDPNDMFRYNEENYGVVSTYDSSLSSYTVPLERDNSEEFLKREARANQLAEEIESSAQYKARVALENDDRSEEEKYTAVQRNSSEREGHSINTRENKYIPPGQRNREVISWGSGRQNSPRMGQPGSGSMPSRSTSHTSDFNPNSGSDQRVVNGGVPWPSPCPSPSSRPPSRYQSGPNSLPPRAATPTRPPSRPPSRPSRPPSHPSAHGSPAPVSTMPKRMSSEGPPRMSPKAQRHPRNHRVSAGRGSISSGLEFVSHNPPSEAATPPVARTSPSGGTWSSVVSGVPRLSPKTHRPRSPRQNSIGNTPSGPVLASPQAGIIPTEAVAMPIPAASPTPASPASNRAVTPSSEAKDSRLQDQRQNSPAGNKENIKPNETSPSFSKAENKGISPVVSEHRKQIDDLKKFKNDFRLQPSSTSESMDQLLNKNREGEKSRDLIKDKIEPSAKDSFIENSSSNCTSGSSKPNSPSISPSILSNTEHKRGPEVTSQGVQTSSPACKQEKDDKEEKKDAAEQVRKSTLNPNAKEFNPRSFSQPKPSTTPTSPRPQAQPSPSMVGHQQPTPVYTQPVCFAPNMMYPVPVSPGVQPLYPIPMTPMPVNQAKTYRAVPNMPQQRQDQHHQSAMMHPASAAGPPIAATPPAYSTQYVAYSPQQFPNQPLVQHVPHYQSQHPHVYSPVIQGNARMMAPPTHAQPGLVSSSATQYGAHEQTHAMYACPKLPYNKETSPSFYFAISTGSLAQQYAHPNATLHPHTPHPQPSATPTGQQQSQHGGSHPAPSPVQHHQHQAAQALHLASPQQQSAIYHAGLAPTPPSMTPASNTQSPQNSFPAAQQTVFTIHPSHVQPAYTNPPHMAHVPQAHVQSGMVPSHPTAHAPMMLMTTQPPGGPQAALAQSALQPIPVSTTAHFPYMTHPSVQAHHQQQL

Row | SMILES | Potency
1 | COC(=O)C(N)Cc1ccc(OC)c([N+](=O)[O-])c1 (stereo not given) | inactive
2 | Cc1nn(CC(=O)NCCCN2CCCCC2)c(=O)c2cccn12 | inactive
3 | CCCCCc1c(-c2cccc(OC)c2)ncn1CCc1ccccc1OC | 31.6 µM (active)
4 | COC(=O)c1ccc(NC(=O)CS(=O)(=O)c2ccccc2)cc1 | inactive
5 | O=C(CCl)NN1C(=O)NC(c2ccccc2)(c2ccccc2)C1=O | 26.7 µM (active)
6 | C=CCNC(=O)/C(C#N)=C/c1c(N2CCN(c3cccc(Cl)c3)CC2)nc2c(C)cccn2c1=O | inactive
7 | CC1CCC(NC(=O)COC(=O)CNC(=O)c2ccc3ccccc3c2)CC1 (stereo not given) | inactive
8 | CN(C)S(=O)(=O)c1cccc(NC(=S)N/N=C/C2CC=CCC2)c1 (stereo not given) | inactive
9 | CCOC(=O)c1c(N)sc(C(=O)Nc2ccccc2)c1C | inactive
10 | COc1ccc(-c2ccc(CN3C(CC(C)C)C(=O)N(Cc4cn(CC5CCCCC5)nn4)CCS3(=O)=O)cc2)cn1 (stereo not given) | 10 µM (active)
11 | O=C(Cc1ccccc1)Nc1nc(-c2ccc(F)c(F)c2)cs1 | inactive
12 | Fc1ccc(-c2nc3cnccn3c2NC2CCCC2)cc1 | inactive
13 | O=C(Cc1csc(Nc2nc(S)nc3ccccc23)n1)NCCCN1CCN(c2cccc(Cl)c2)CC1 | inactive
14 | COc1ccc(CNCC(=O)Nc2sccc2C#N)cc1 | inactive
15 | COc1cc(/C=C/c2nc3ccccc3s2)cc(OC)c1O | inactive
16 | COc1ccc(/C=C2/CCCC(CN(C)C)C2=O)cc1 (stereo not given) | 13.4 µM (active)
17 | Cc1ccc(C)c(Oc2coc3cc(O)ccc3c2=O)c1 | inactive
18 | CC(=O)Nc1ccc(-c2ccnc(-c3ccc(NC(C)=O)cc3)n2)cc1 | inactive
19 | O=c1c(Cl)cc(Cl)nn1-c1ccccc1 | 25.1 µM (active)
20 | CCc1ccc(-c2cc(C(F)(F)F)n3nc(C(=O)Nc4cnn(Cc5ccccc5C)c4)cc3n2)s1 | inactive
21 | CCC(CC)C(=O)N(C)c1c(C)nc2c(OCCC3CCCCC3)cccn12 | 31.6 µM (active)
22 | COc1ccc(Cl)cc1NC(=O)N1CCN(c2ccccc2OC)CC1 | inactive
23 | CN(Cc1nc(-c2cnccn2)no1)C1CC(C)(C)NC(C)(C)C1 | inactive
24 | COc1cc(C(=O)NCCc2csc(-c3ccc(Cl)cc3)n2)cc(OC)c1OC | 28.2 µM (active)

Row | SMILES | Potency
25 | CN(C(=O)COC(=O)c1nnc(O)c2ccccc12)c1ccccc1 | inactive
26 | Cn1c(-c2c(N)n(-c3ccccc3)c3nc4ccccc4nc23)nc2ccccc21 | inactive
27 | COc1ccc(-n2c(=O)/c(=C\c3cccs3)s/c2=C(/C#N)C(=O)N2CCN(C)CC2)cc1 | inactive
28 | CCCCCn1c(N2CCC(Cc3ccccc3)CC2)nc2c1c(=O)[nH]c(=O)n2C | 28.2 µM (active)
29 | O=C(CCl)/N=c1\sccn1Cc1ccccc1Cl | 31.6 µM (active)
30 | COc1cc2c(cc1OC)CN(C1CCC(C(C)(C)C)CC1)CC2 (stereo not given) | inactive
31 | COc1ccc(-n2nc(C)c3onc(C)c3c2=O)cc1 | inactive
32 | CCCc1sc(N/N=C/c2ccccn2)nc1-c1ccc(Br)cc1 | 17.8 µM (active)
33 | Cc1ccc(-c2cc(-c3ccco3)c3c(N)c(C(=O)NN)oc3n2)cc1 | inactive
34 | O=C(Nc1ccccc1)N(C1=NCCC1)c1ccccc1 | inactive
35 | CCOc1cccc(/C=N/NC(=O)c2cc(-c3cccn3C)[nH]n2)c1O | inactive
36 | COc1ccc(/C=N/NC(=O)CCn2nnc3ccccc32)cc1 | inactive
37 | CC(C)(C)c1ccc2c(c1)OC(C(=O)N/N=C\c1ccncc1)CO2 (stereo not given) | inactive
38 | Cc1ccc(S(=O)(=O)NCCc2cn3nc(C)c(C)nc3n2)cc1C | inactive
39 | O=C(CCl)N1CCN2C(=O)c3ccccc3C12c1ccc(Cl)cc1 (stereo not given) | 21.2 µM (active)
40 | C/C(=N\Nc1nc(C)c(C)s1)c1ccc([N+](=O)[O-])cc1 | 37.7 µM (active)
41 | COc1ccc(N2CCN(C(=O)[C@H](C)NC(=O)c3ccccc3Cl)CC2)cc1 | inactive
42 | COc1ccccc1/C=C/C(=O)NCC(=O)N=Nc1c(O)[nH]c2ccccc12 | inactive
43 | CC(=O)c1sc2nc(C)c3c(c2c1N)CCCC3 | inactive
44 | CN(C)c1ccc(N=Nc2ccc(S(=O)(=O)O)cc2)c2ccccc12 | 25.1 µM (active)
45 | Cc1ccc(OCCCN2CCC(C(O)(c3ccccc3)c3ccccc3)CC2)cc1 | 35.5 µM (active)
46 | CSc1nc(Nc2ccc(F)cc2)cc(-c2ccccc2)n1 | 22.4 µM (active)
47 | O=C1NC(=S)S/C1=C/c1ccc(N2CCOCC2)o1 | 10 µM (active)
48 | Cc1ccc([C@H]2C[C@@H](O)[C@H](n3cc(-c4ccc(F)cc4)nn3)CN2C(=O)C2CCCCC2)cc1 | 22.4 µM (active)

Row | SMILES | Potency
49 | CCCCNC(=O)C(C)N(CCN(C)C)C(=O)CCCN1C(=O)NC(c2ccc(Cl)cc2)C(C(=O)OCc2ccccc2)=C1C (stereo not given) | 25.1 µM (active)
50 | CCn1ccc2c(OCC(=O)Nc3ccc(C)c(Cl)c3)cccc2c1=O | 39.8 µM (active)
51 | COc1ccc(Cl)cc1C(=O)Nc1ccc2nc(Nc3cccc(Cl)c3)cc(C)c2c1 | inactive
52 | O=C(COC(=O)CCSc1ccccc1Cl)NCc1ccco1 | inactive
53 | COCCNc1nnc(SCC(=O)Nc2cc(C)on2)s1 | inactive
54 | COc1ccc(/C=N/N(C)C2=NS(=O)(=O)c3ccccc32)cc1 | inactive
55 | Cc1ccc(S(=O)(=O)CCC(=O)OCCOc2ccc(Br)cc2)cc1 | inactive
56 | O=C(CCc1ccccc1)NCC1(c2ccccc2)CCCC1 | inactive
57 | Cc1ccc(C)c(Sc2ccc(S(=O)(=O)Nc3ccc(C(=O)O)cc3)cc2)c1 | inactive
58 | O=C(NCCc1cccc(Cl)c1)c1ccc(OC2CCN(Cc3ccccn3)CC2)cc1 | 35.5 µM (active)
59 | COc1ccccc1N(CC(=O)NC1CCCC1)C(=O)CCC(=O)Nc1ccccn1 | inactive
60 | O=C(C1=CC=CN2CCS(=O)(=O)N=C12)N1CCN(c2cccc(Cl)c2)CC1 | inactive
61 | N#Cc1c(N)n(CCOC(=O)c2cccc([N+](=O)[O-])c2)c2nc3ccccc3nc12 | inactive
62 | CSC1=NCCN1S(=O)(=O)c1ccc(F)cc1 | inactive
63 | CCN1C(=O)c2cccc3c(S(=O)(=O)N4CCNCC4)ccc1c23 | inactive
64 | COc1ccc(NC(=O)CN2CCN(CC(=O)Nc3ccc(OC)cc3)CC2)cc1 | inactive
65 | CN(C)CCCN(C(=O)/C=C/c1cccs1)c1nc2ccc(F)cc2s1 | 39.8 µM (active)
66 | NS(=O)(=O)c1ccc(CCNS(=O)(=O)c2ccc(Cl)s2)cc1 | inactive
67 | OCCCc1nc2n(n1)C(c1ccccc1)C=C(c1ccccc1)N2 (stereo not given) | inactive
68 | Nc1nnc(-c2cc3ccccc3oc2=O)s1 | inactive
69 | NC1=NC[C@H](c2ccccc2)N1CCc1cc(C(F)(F)F)cc(C(F)(F)F)c1 | 28.2 µM (active)
70 | O=C1OCCN1C(=O)[C@H]1[C@H](c2ccccc2)C(c2cccc(Cl)c2)=NN1c1ccc(Br)cc1 | inactive
71 | O=C(c1cc(Br)ccc1O)N1CCN(S(=O)(=O)Cc2ccccc2)CC1 | inactive
72 | Cc1ccc(S(=O)(=O)N(C)CC(=O)NCC(c2ccc(F)cc2)N2CCOCC2)cc1 (stereo not given) | inactive

Row | SMILES | Potency
73 | Cn1c(CNc2ccccc2O)nc2ccccc21 | inactive
74 | COC(=O)c1c(NC(=O)c2ccc(N(C)S(=O)(=O)c3ccc(C)cc3)cc2)sc2c1CCCC2 | inactive
75 | Cc1ccc(Nc2nc(NCC3CC3)nc3ccsc23)c(C)c1 | 20 µM (active)
76 | CN(C)c1nc(NC(C)(C)C)nc(SCC(=O)Nc2ccccc2)n1 | inactive
77 | Cc1c(N(C)S(=O)(=O)c2cccc(C(=O)NCc3cccnc3)c2)c(=O)n(-c2ccccc2)n1C | inactive
78 | CCOC(=O)c1c(N=C(S)Nc2ccccc2)sc2c1CCN(CC)C2 | inactive
79 | CCN1CCN(Cc2c(O)ccc3c(C)c(-c4ccc(OC)cc4)c(=O)oc23)CC1 | inactive
80 | COc1cccc(Cn2cccc(NC(=O)Nc3ccccc3C)c2=O)c1 | inactive
81 | NC(=O)CC(NC(=O)c1ccc(Br)cc1)c1ccc(NCc2ccc(F)cc2)c([N+](=O)[O-])c1 (stereo not given) | 39.8 µM (active)
82 | Cc1ccc(NC(=O)CSCC(=O)OCc2cc(=O)oc3cc(O)ccc23)c(C)c1 | inactive
83 | C/C(=N\c1ccc(C)cc1C)c1sc2ccccc2c1O | inactive
84 | O=C(O)c1ccccc1-c1ccc(C=c2sc3nc4cc(Br)cnc4n3c2=O)o1 | inactive
85 | COC(=O)C1=CN(C(C)C)C=C(C(=O)OC)C1c1cccc(OC)c1 | inactive
86 | CN1C(=S)N(c2cccnc2)C(=O)/C1=C\c1ccc(N(C)C)cc1 | 20 µM (active)
87 | COc1ccc(Cc2nnc(S)n2NC(=O)Nc2ccc(C)cc2)cc1 | inactive
88 | COCC(=O)Nc1nc2n(n1)C(c1ccc(Cl)cc1)CC(c1ccc(OC)cc1)N2 (stereo not given) | inactive
89 | CCCCc1cc(=O)oc2c(CN(C)C)c(O)ccc12 | inactive
90 | COc1ccc(OC)c(-c2noc(CSc3nnc(Cc4ccccc4)n3-c3cccc(C)c3)n2)c1 | 22.4 µM (active)
91 | O=C(CCC(=O)N1CCOc2ccc(Cl)cc21)NCCCN1CCC(Cc2ccccc2)CC1 | 26.7 µM (active)
92 | CCCCn1nc(NC(=O)COC)c2cc3cc(OC)ccc3nc21 | inactive
93 | O=C(Cc1nc2ccccc2[nH]1)c1ccc(Cl)cc1 | inactive
94 | Clc1ccc(-c2noc(/C=C/c3ccccc3)n2)cc1 | inactive
95 | CCC[C@H](CN[C@@H](CNC)[C@H](C)CC)NCCc1cc(C(F)(F)F)cc(C(F)(F)F)c1 | 25.1 µM (active)

— ChEMBL document CHEMBL1201862, “PubChem BioAssay data set” (2004)
